The campaign covered roughly 390,000 compounds. About 60 (0.02%) were called active. No stated cut-off is given here; in the data, active means activity change below about -50%; inconclusive means between about -30% and that limit; inactive means weaker than that. The list comes from a sample in which actives are over-represented; it also holds similar structures and randomly drawn compounds.
On the % scale 0 is the no-effect control and ±100 the full control effect.

The test deals with Mucolipin-1 (Homo sapiens) (UniProt Q9GZU1). Kind of test: qHTS for Inhibitors of the Human Mucolipin Transient Receptor Potential 1 (TRPML1). To be noted: TRPML1-inducible cells, Ca2+ dye fluorescence, FDSS; hits give low values; inhibition of EC80 agonist-evoked calcium signal. The text has this: Mutations of human Mucolipin transient receptor potential 1 (TRPML1) cause type IV mucolipidosis (ML4), a devastating neurodegenerative disease in young children. […] Currently, there is no treatment for ML4. […] Under physiological conditions, TRPMLs regulate membrane trafficking by transducing information about PI(3,5)P2 levels into changes in juxtaorganellar Ca2+, thereby triggering membrane fusion/fission events in the late endocytic pathways (endolysosomal trafficking). In addition, TRPML1 mediates release of Fe2+ from late endosomes and lysosomes, which is essential for cellular iron metabolism. Thus, impaired ion (Ca2+ and Fe2+) homeostasis underlies lysosomal dysfunction and ML4 phenotypes. In ML4 cells, the problem is twofold. First, defective Ca2+-dependent membrane trafficking due to TRPML1-deficiency causes accumulation of lipids and other bio-materials in the lysosome. The second strike comes from the lysosomal iron overload (due to impairment of TRPML1's Fe2+ conductivity), which converts the accumulated materials into the nondegradable (resistant to lysosomal degradation) lipofuscin (also called aging pigment) in the lysosome. Lipofuscin accumulation dramatically compromises the functions of lysosomes.
Mucolipin-1 (Homo sapiens), sequence (Q9GZU1 whole entry, looked up, the tested form may be a part): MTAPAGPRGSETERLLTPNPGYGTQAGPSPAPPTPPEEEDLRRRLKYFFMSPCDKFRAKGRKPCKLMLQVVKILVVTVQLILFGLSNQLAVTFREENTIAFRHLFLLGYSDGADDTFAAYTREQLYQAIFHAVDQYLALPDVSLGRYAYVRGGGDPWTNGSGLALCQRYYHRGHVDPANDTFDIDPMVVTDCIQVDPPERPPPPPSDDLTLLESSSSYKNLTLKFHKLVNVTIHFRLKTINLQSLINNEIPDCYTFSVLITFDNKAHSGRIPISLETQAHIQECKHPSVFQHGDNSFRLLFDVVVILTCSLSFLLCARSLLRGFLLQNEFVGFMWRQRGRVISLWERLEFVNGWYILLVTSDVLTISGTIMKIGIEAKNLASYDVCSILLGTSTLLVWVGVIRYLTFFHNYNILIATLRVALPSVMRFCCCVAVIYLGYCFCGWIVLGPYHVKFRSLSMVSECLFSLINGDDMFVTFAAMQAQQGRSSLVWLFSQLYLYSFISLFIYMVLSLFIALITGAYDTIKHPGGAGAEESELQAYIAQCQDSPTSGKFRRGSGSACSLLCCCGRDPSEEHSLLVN
Niemann-Pick type C (NPC) disease is another lysosome storage disease (LSD) with severe neurodegeneration during the childhood. Currently, there is no cure for NPC. […] Thus, TRPML1 is likely to be an essential regulator of lysosome ion homeostasis. We specifically hypothesize that stimulating TRPML1's Fe2+/Ca2+ channel activity in the lysosome using synthetic agonists can alleviate neurodegeneration associated with ML4 or NPC.
To this end, a high throughput screen was developed in a miniaturized format to screen against the Molecular Libraries Small Molecule Repository (MLSMR) to find small molecules that act either as inhibitors or agonist against the TRPML1 channel.
NIH Chemical Genomics Center [NCGC]
NIH Molecular Libraries Probe Centers Network [MLPCN]
Assay Submitter (PI): Haoxing Xu, University of Michigan Ann Arbor
TRPML1-DL cells are dissociated from flasks, counted and, brought up to a density of 500,000 cells per mL of media containing a 1X Tet inducer. Using a Multidrop Combi, 3 uL of this cell solution is dispensed to each well of a 1536 TC treated, black, clear bottom hi base plate for a final cell density of 1,500 cells per well. The assay plates are incubated overnight (approximately 16 hours) at 37 degrees C and 5% CO2. Using a Multidrop Combi, 2 uL of ABD Ca8 no wash dye plus quencher is added to each well. The assay plates incubate at room temperature in the dark for 45-90 minutes. The assay plate is read on the FDSS using the following protocol: 10 second baseline read, 23 nL of compounds and controls are added using 1536 pintool, agonist read for 110 seconds, 1 uL EC80 addition (4 uM final 54-4 diluted in media), antagonist read for 110 seconds.
(In general: In qHTS, concentration-response curves come from the screen itself.)
On to `COc1ccc2c(c1)Cc1sc(NC(=O)c3ccccc3Br)nc1-2`, for which the activity change, negative = inhibition is -10.7% (inactive).

`COc1ccc(-c2c3c(=O)n(C)c(=O)n(C)c3c3c(C)nc4ccccc4n23)cc1`: the activity change, negative = inhibition was -0.184% (inactive).

Take `COc1ccc(Cl)cc1S(=O)(=O)Nc1cccc(C(=O)O)c1`: the activity change, negative = inhibition was -0.499% (inactive).

Turning to `CCCCNC(=O)CSc1nc2cc3c(cc2c(=O)n1CCCCCC(=O)NCc1ccc2c(c1)OCO2)OCO3`, the activity change, negative = inhibition is 22.7% (inactive).

With `CCC1=Nc2cc(C(=O)NCC(C)c3ccccc3)ccc2Sc2ccc(C)cc21` (stereo not drawn), the activity change, negative = inhibition was 12% (inactive).

Turning to `CCOC(=O)c1cccc(NS(=O)(=O)c2cn(C)c(C)n2)c1`, the activity change, negative = inhibition was 9.58% (inactive).

For `CCOc1ccc(C(=O)c2cn(Cc3ccc(F)cc3)c3ccc(F)cc3c2=O)cc1`, the activity change, negative = inhibition is 34.7% (inactive).

Take `C=C1CCN(Cc2ccc(OC)cc2)S(=O)(=O)c2ccccc21`: the activity change, negative = inhibition was 57% (inactive).

Regarding `COc1ccc(NC(=O)CSc2nc3ncccc3[nH]2)c(OC)c1`, the activity change, negative = inhibition was -10.8% (inactive).

For `COc1ccccc1-c1ccnc2[nH]n(-c3ccccc3)c(=O)c12`, the activity change, negative = inhibition is -0.876% (inactive).

Regarding `CCn1cc2nc(SCc3ccccc3Cl)n(CCc3ccccc3)c(=O)c2n1`, the activity change, negative = inhibition is -16.2% (inactive).

Turning to `COc1ccc(NC(=O)c2ccc3nc(CCc4ccccc4)oc3c2)c(OC)c1`, the activity change, negative = inhibition was 3.32% (inactive).

Regarding `O=C(Nc1ccc(OC(F)(F)F)cc1)c1cc2c(=O)n3ccccc3nc2s1`, the activity change, negative = inhibition is 9.57% (inactive).

Regarding `Cc1cccc(NC(=O)CN(c2ccc(C(C)C)cc2)S(=O)(=O)c2c(C)nn(C)c2C)c1C`, the activity change, negative = inhibition is 3.79% (inactive).

`COc1ccccc1-c1cc(C(F)(F)F)nc(S(=O)(=O)CCCC(=O)Nc2cc(C)ccc2O)n1`: the activity change, negative = inhibition is -10.5% (inactive).

As for `CC1CN(C(=O)N2CCC(C(=O)NCc3ccco3)CC2)c2cc(Cl)ccc2O1` (stereo not drawn), the activity change, negative = inhibition was 31.2% (inactive).

`COc1cccc(NC(=O)c2csnn2)c1`: the activity change, negative = inhibition was -5.21% (inactive).

As to `CCN(Cc1ccccc1)S(=O)(=O)c1ccc2c(c1)CCCN2C(C)=O`, the activity change, negative = inhibition is -2.82% (inactive).

As for `Cc1ccc(-n2c(SCC(=O)c3ccccc3)nc3c([nH]c4ccccc43)c2=O)cc1`, the activity change, negative = inhibition was 13.9% (inactive).

As for `CCCn1c(=N)c(C(=O)NCc2ccccc2)cc2c(=O)n3cccc(C)c3nc21`, the activity change, negative = inhibition was -0.876% (inactive).

In the case of `O=C(Nc1ccc2nc(SCC(=O)N3CCCc4ccccc43)sc2c1)c1ccc(F)cc1`, the activity change, negative = inhibition was -5.54% (inactive).

Consider `Cc1c(NC(=O)C(C)(C)C)cccc1-c1nc2ccccc2s1`, for which the activity change, negative = inhibition was -0.118% (inactive).

Take `CN1CCN(/[N+]([O-])=N/Oc2ccc([N+](=O)[O-])cc2[N+](=O)[O-])CC1`: the activity change, negative = inhibition is -8.85% (inactive).

In the case of `CCc1ccc(S(=O)(=O)c2nnn3c2nc(NCc2ccccc2OC)c2cc(Cl)ccc23)cc1`, the activity change, negative = inhibition is 11.3% (inactive).

For `CCOC(=O)c1ccc(NC(=O)C2CC(=O)N(c3ccc(C(C)C)cc3)C2)cc1` (stereo not drawn), the activity change, negative = inhibition was -2.44% (inactive).

Turning to `CCNS(=O)(=O)c1cc(-c2nnc(Nc3cccc(C(F)(F)F)c3)c3ccccc23)ccc1C`, the activity change, negative = inhibition was -9.21% (inactive).

For `O=C(NCc1ccc(F)cc1)c1ccc2nc(N3CCCCC3)sc2c1`, the activity change, negative = inhibition was -15.1% (inactive).

Take `Cc1ccccc1NC(=O)Cn1c(=O)n(CCc2ccccc2)c(=O)c2ccccc21`: the activity change, negative = inhibition is -6.8% (inactive).

Take `CCN(CC)/[N+]([O-])=N/OCOC(=O)Cc1c(C)n(C(=O)c2ccc(Cl)cc2)c2ccc(OC)cc12`: the activity change, negative = inhibition is 37.6% (inactive).

For `Cc1ccc(CN(C(=O)c2ccccc2[N+](=O)[O-])c2ccccn2)cc1`, the activity change, negative = inhibition was 3.72% (inactive).

`CCc1cc2c(-c3ccccc3)cc(=O)oc2c2c1OCN(Cc1ccc(C)cc1)C2`: the activity change, negative = inhibition was -21.9% (inactive).

Turning to `O=C(O)c1ccc(Nc2nc(-c3ccccc3)c3cc(Br)ccc3n2)cc1`, the activity change, negative = inhibition was 16.7% (inactive).

On to `CCOc1ccc(C2C(=O)N(C3CCCCC3)CC(=O)N2CCC2=CCCCC2)cc1OC` (stereo not drawn), for which the activity change, negative = inhibition is -3.98% (inactive).

For `Cc1ccc(SCC(=O)Nc2ccc3oc(-c4ccccc4C)nc3c2)cc1`, the activity change, negative = inhibition was 7.73% (inactive).

Regarding `CC(=O)N1CCCc2cc(S(=O)(=O)N3CCC(C(=O)NCc4ccc(C)cc4)CC3)ccc21`, the activity change, negative = inhibition is 23% (inactive).

Consider `COc1cc(OC)cc(-c2nc3nc(C)c(CCC(=O)Nc4ccccc4)c(C)n3n2)c1`, for which the activity change, negative = inhibition was -13.4% (inactive).

Turning to `CCCSc1ncc(Cl)c(C(=O)Nc2sc3c(c2C(=O)NCCOC)CCCC3)n1`, the activity change, negative = inhibition is 20.3% (inactive).

For the molecule `Cc1cc2c(cc1C)C(c1cccc(OC(C)C)c1)CC(=O)N2` (stereo not drawn), the activity change, negative = inhibition was -6.57% (inactive).

Regarding `Cc1nc(SCC(=O)N2CCN(c3ccccc3)CC2)[nH]c(=O)c1C`, the activity change, negative = inhibition was 14.8% (inactive).

Regarding `Cc1c(NS(=O)(=O)c2ccc(Cl)cc2)c(=O)n(-c2ccccc2)n1C`, the activity change, negative = inhibition was -2.41% (inactive).

`C=COC(=O)N1CCN(/[N+]([O-])=N/Oc2ccc([N+](=O)[O-])cc2[N+](=O)[O-])CC1`: the activity change, negative = inhibition was 5.96% (inactive).

For the molecule `Cc1ccc(C)c(Oc2c(C(F)(F)F)oc3c(CN4CCN(C)CC4)c(O)ccc3c2=O)c1`, the activity change, negative = inhibition is 11.9% (inactive).

In the case of `Cc1ccc(OCC(=O)Nc2ccc(OCc3cc(=O)n4c(C)csc4n3)cc2)cc1C`, the activity change, negative = inhibition is 21.1% (inactive).

`Cc1ccc(Cl)cc1NC(=O)CSc1nc2ccccc2nc1Cc1ccccc1`: the activity change, negative = inhibition is 5.62% (inactive).

Regarding `Cc1c(C(=O)N2CCCC2)oc2c1-c1nn(CC(=O)NCc3ccc(OC(C)C)cc3)cc1CC2`, the activity change, negative = inhibition is 30.2% (inactive).

For the molecule `COC(=O)c1cccc(NS(C)(=O)=O)c1`, the activity change, negative = inhibition is -60.5% (active).

With `CCN(CC)CCNC(=O)CN1N=C(c2ccc(OC)cc2)CCC1=O`, the activity change, negative = inhibition is -7.95% (inactive).

In the case of `CCN(CCCNC(=O)c1cc2c(=O)n(CC)c3ccccc3c2s1)Cc1ccccc1`, the activity change, negative = inhibition was 14.6% (inactive).

With `N#Cc1ccccc1Cn1cnc2nc3c(cc2c1=O)CCCC3`, the activity change, negative = inhibition was -15.7% (inactive).

For `Cc1cc(F)ccc1NC1(c2ccccc2)C(=O)c2ccccc2C1=O`, the activity change, negative = inhibition was 2.11% (inactive).

On to `COc1cccc(Cn2c(SCc3ccc(C(=O)N4CCCCC4)cc3)nc3ccncc32)c1`, for which the activity change, negative = inhibition is 17.2% (inactive).

Turning to `Cc1ccc(C)c(N2CCN(C(=O)C3CCC(CNS(=O)(=O)c4cccs4)CC3)CC2)c1` (stereo not drawn), the activity change, negative = inhibition was 13.9% (inactive).

For the molecule `COc1ccc(CCC(=O)NCc2ccc3c(c2)CCN3C(=O)c2ccc(F)cc2)cc1`, the activity change, negative = inhibition was -24.8% (inactive).

Source of the values: PubChem BioAssay AID624415 (National Center for Advancing Translational Sciences (NCATS), 2012).
